# In publication PMC4552634, “A New Set of Chemical Starting Points with Plasmodium falciparum Transmission-Blocking Potential for Antimalarial Drug Discovery” (PLoS ONE, 2015):
# About 3,200 (25%) of roughly 13,000 compounds showed an effect of 50% or more. The list shows a part of the results.
# System: P. falciparum stage V gametocytes
# Set-up: BacTiter-Glo ATP luminescence viability of purified stage V gametocytes in 384-well plates, per cent inhibition versus DMSO
# Conditions: 48 h, 5 µM; inhibitor
row,Compound,% Inhibition [%]
1,CC(C)NCc1cccc(-c2cccc(NC(=O)c3cccc(Cl)c3)c2)c1 [TCMDC-132658],93.91
2,O=C(Nc1cccc(OCCN2CCCC2)c1)Nc1ccc(Cl)c(Cl)c1 [TCMDC-139540],28.24
3,COc1ccc2nccc([C@@H](O)CN3CCC(NC(=O)C(c4ccsc4)N4CCN(c5ccccc5OC)CC4)CC3)c2c1 (stereo partly shown) [TCMDC-140994],-19.96
4,FC(F)(F)Oc1ccc(Nc2cc(-c3ccncc3)nc(-c3cccnc3)n2)cc1 [TCMDC-125416],22.38
5,CCOc1ccc(C=CC(=O)Nc2ccc3nc(N4CCOCC4)cc(C)c3c2)cc1OC [TCMDC-124420],-58.06
6,COc1cc(Nc2nccc(N3CCC(NC(=O)C(C)c4ccc(Cl)cc4)C3)n2)cc(OC)c1OC (stereo not shown) [TCMDC-133623],58.38
7,CCN(c1ccccc1)S(=O)(=O)c1ccc(NC(=O)c2cc(-c3cc(C)ccc3O)n[nH]2)cc1 [TCMDC-124308],51.8
8,COc1ccc2nccc([C@@H](O)CN3CCC(NCc4ccc5nc[nH]c(=O)c5c4)CC3)c2c1 [TCMDC-140981],0.6377
9,O=C(/C=C/c1ccccc1Cl)Nc1ccc(Br)c(OCCN2CCCCC2)c1 [TCMDC-140959],-53.57
10,CN(C)CCc1c[nH]c2ccc(C(=O)Nc3ccc(-c4ccncc4)cc3)cc12 [TCMDC-132057],19.3
11,CC(C)c1ccc(S(=O)(=O)Nc2cccc(CCN3CCC(N4CCCCC4)CC3)c2)cc1 [TCMDC-134075],76.83
12,COc1ccc(CNC(=O)NC2CCN(c3ccnc(Nc4ccc(F)cc4)n3)CC2)cc1 [TCMDC-133631],1.923
13,CCCCCCCc1c(C)[nH]c2cc(OC)ccc2c1=O [TCMDC-137173],75.71
14,COc1ccc2nccc(NN=Cc3ccncc3)c2c1 [TCMDC-142033],25.13
15,O=C(C=CC(=O)N1CCCCC1)NCc1ccccc1 [TCMDC-131645],19.39
16,CCCc1cc(C(C)=O)ccc1OCCCON1C(N)=NC(N)=NC1(C)C [TCMDC-131336],-2.455
17,Cc1ccc(-n2cc(CNCC3CCN(CCO)CC3)c(-c3ccc(F)cc3)n2)cc1 [TCMDC-124689],28.13
18,O=C(/C=C/c1c[nH]c2ccccc12)NCCCCCN1CCC(c2c[nH]c3ccccc23)CC1 [TCMDC-139207],-19.56
19,C[C@@H](Nc1nc(NCc2ccccc2)c2sccc2n1)c1ccccc1 [TCMDC-136500],-1.002
20,COc1cc(CCNC(=N)/C=C/c2ccc(Cl)cc2)ccc1Cl [TCMDC-137457],106.7
21,CCOc1ccc(-c2nonc2NC(=O)CC(C)C)cc1OCC [TCMDC-125196],42.86
22,Clc1ccc(Nc2nc(Nc3ccc(Cl)c(Cl)c3)nc(Sc3nc4ccccc4[nH]3)n2)cc1Cl [TCMDC-124069],-24.51

row,Compound,% Inhibition [%]
1,COc1ccc(CNC2CCN(C)CC2)cc1-c1ccc(S(=O)(=O)NCc2ccccc2)c(C)c1 [TCMDC-132480],85.24
2,O=C(Nc1ccc(Oc2cccnc2)cc1)C1CCN(Cc2cc(Cl)ccc2O)CC1 [TCMDC-124640],-32.1
3,Cc1cc(O)c(CN2CCN(Cc3cccs3)CC2)cc1C(C)C [TCMDC-124883],-57.78
4,COc1cccc(CN2CCCN(Cc3cccc(NC(=O)c4cc5ccccc5s4)c3)CC2)c1 [TCMDC-141874],-57.17
5,O=S1(=O)C=C(c2ccccc2)CC1 [TCMDC-125863],-1.513
6,COc1c(C2CCN(CCN3CCC(NC(=O)c4ccc(-c5ccc(C(F)(F)F)cc5)cc4)CC3)CC2)ccc2c1CCCC2 [TCMDC-138857],16.95
7,Cc1nc(N)nc(N)c1-c1ccc2ccccc2c1 [TCMDC-137286],-7.805
8,Cc1ccc(S(=O)(=O)N(CCCN2CCN(C)CC2)Cc2csc(-c3ccc(CNCc4ccccc4)cc3)n2)cc1 [TCMDC-141602],64.23
9,COc1ccc(Oc2ccc(-c3c(C)[nH]c(C)cc3=O)cc2)cc1 [TCMDC-137401],68.99
10,CC(C)(C)c1cc(Cn2ccnc2)cc(C(C)(C)C)c1O [TCMDC-131317],-23.04
11,COc1ccc2nccc(NC(=O)C3CCC(NCc4ccc5c(c4)NC(=O)CS5)CC3)c2c1 (stereo not shown) [TCMDC-141228],28.37
12,CCCCc1ccc(Cc2cnc3nc(N)nc(N)c3c2C)cc1 [TCMDC-138045],-16.41
13,Oc1ccc(CC2CCCN(c3nc(NCCCOc4ccccc4-c4ccccc4)nc(N4CCNCC4)n3)C2)cc1 (stereo not shown) [TCMDC-134279],106
14,COc1cc(NC(=O)c2cccs2)c(OC)cc1NC(=O)Nc1cccc(Cl)c1 [TCMDC-123531],-32.35
15,COc1cc2c(cc1C(F)(F)F)N(C(=O)Nc1cc(F)cc(-c3cncnc3)c1)CC2 [TCMDC-139039],-11.26
16,CCOC(=O)c1ccc(NC(=O)Nc2ccc(-c3cccc(-c4nc5ccccc5[nH]4)c3)cc2)cc1 [TCMDC-133270],-42.41
17,Cc1ccc2c(c1)C1(CC(=O)N(CCc3scnc3C)C1=O)C(=O)N2Cc1ccccc1 (stereo not shown) [TCMDC-136702],3.881
18,COc1cc(-c2cc3cc(Cl)c(Cl)cc3[nH]2)ccc1C(=O)NCCC1CCCN1C (stereo not shown) [TCMDC-141287],-25.11
19,CC(C)(C)c1ccc(NC(=O)c2ccc(CN3CCCN(CC4CCCCC4)CC3)cc2)cc1 [TCMDC-136428],-70.52
20,O=[N+]([O-])c1ccc(/C=N/Nc2cc(-c3ccccc3)nc3ccccc23)o1 [TCMDC-142051],34.86
21,Cn1cnc2c(SCc3ccc(OCc4ccccc4)cc3)ncnc21 [TCMDC-136496],-19.47
